# Data: PubChem BioAssay (Tox21)
# Values joined by “and” are separate entries in the source; they are usually repeats but may differ in a detail not shown here. Equal entries are not always repeated. Records with an inconclusive call do not appear. Where a call stands in place of a potency, no number is given. Some compounds were tested as several samples or in several runs, with calls that do not always agree. Active and inactive are the calls of the source. Unless noted, the call rests on the fitted dose curve; in most records, active means well fitted curve in the direction sought with a large enough effect in the repeat runs; inconclusive means weak or mixed curves; inactive means no such curve, though single readings can be large; an effect the other way counts as inactive or inconclusive.
# Columns and labels:
# [1] = qHTS assay to identify small molecule agonists of the RXR signaling pathway - cell viability counter screen (AID 1159529); further: nearly all actives have a fitted effect of over 50% in size; further: potency means the concentration at half of the fitted maximal effect
# Summary of the method: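 Viability read-out for the RXR-alpha agonist qHTS: luminescent CellTiter-Glo signal after 30 min at RT. HEK 293T bla reporter cells, 2% charcoal-stripped FBS, 16 hr compound incubation; tetraoctyl ammonium bromide as cytotoxic control.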
# [2] = qHTS assay to identify small molecule antagonists of the retinoid acid receptor (RAR) signaling pathway - cell viability counter screen (AID 1159551); further: nearly all actives have a fitted effect of over 35% in size; further: potency means the concentration at half of the fitted maximal effect
# Summary of the method: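 Seed C3RL4 cells; next day add compound, then retinol to 1 uM final; incubate 6 h at 37 C; add CellTiter-Glo; read luminescence after 30 min at RT.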
# [3] = target: Retinoic acid receptor RXR-alpha (Homo sapiens) (UniProt P19793); test: qHTS assay to identify small molecule agonists of the RXR signaling pathway (AID 1159527; calls by dose curve; further: nearly all actives have a fitted effect of over 35% in size)
# Summary of the method: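 Fluorescence ratio readout (460 vs 530 nm) from GeneBLAzer RXR-alpha HEK 293T cells after 16 hr compound treatment; cells seeded 5 hr beforehand in low-serum, charcoal-stripped medium.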
# [4] = qHTS assay to identify small molecule agonists of the retinoic acid receptor (RAR) signaling pathway (AID 1159553); details: C3RL4 RARE luciferase reporter, agonist, 6 h; activation: at 73.3 µM (top of the series); further: potency means the concentration at half of the fitted maximal effect
# Summary of the method: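 Activation of retinol signaling was monitored via a RARE luciferase reporter in C3RL4 cells. After 6 hr compound treatment at 37 C, detection reagent was added for 30 min at room temperature before luminescence reading.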
# [5] = qHTS assay to identify small molecule antagonists of the retinoic acid receptor (RAR) signaling pathway (AID 1159552; further: nearly all actives have a fitted effect of over 50% in size; further: potency means the concentration at half of the fitted maximal effect)
# Summary of the method: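 Using a RARE-driven luciferase construct in C3RL4 cells, retinol at 1 uM final provided the agonist stimulus while compounds were co-applied. After 6 hours at 37 C, luminescence was recorded to flag inhibitors of retinol signaling.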
# [6] = qHTS assay to identify small molecule antagonists of the estrogen related receptor (ERR) signaling pathway (AID 1224819;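 further: luminescence from an ERR-driven luciferase reporter measured with One-Glo reagent; nearly all actives have a fitted effect of over 50% in size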)
# Summary of the method: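 qHTS in ERR cells, 2,000/well, 1536 format. Cpd (DMSO) added after 6 h settle, 18 h 37 C. One-Glo luminescence, 30 min RT.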
# Retinoic acid receptor RXR-alpha (Homo sapiens), sequence (P19793 whole entry, looked up): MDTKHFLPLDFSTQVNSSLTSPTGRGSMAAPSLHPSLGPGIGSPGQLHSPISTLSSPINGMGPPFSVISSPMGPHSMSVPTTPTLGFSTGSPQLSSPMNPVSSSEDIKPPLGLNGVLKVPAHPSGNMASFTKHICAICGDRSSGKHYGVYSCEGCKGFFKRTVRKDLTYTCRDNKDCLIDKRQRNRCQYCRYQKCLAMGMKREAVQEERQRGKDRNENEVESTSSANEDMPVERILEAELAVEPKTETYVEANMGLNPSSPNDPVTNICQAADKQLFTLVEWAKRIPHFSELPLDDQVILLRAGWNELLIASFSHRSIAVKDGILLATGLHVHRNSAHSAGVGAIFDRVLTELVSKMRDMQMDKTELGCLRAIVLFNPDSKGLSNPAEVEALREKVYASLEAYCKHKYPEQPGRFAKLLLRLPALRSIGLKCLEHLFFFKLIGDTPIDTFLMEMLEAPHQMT
compound,measurement,setting,value
CC[C@]1(O)C[C@H]2CN(CCc3c([nH]c4ccccc34)[C@@](C(=O)OC)(c3cc4c(cc3OC)N(C=O)[C@H]3[C@@](O)(C(=O)OC)[C@H](OC(C)=O)[C@]5(CC)C=CCN6CC[C@]43[C@@H]65)C2)C1,Potency,[1],inactive
same,Potency,[2],inactive
CCOC(=O)[C@H](CCc1ccccc1)N[C@@H](C)C(=O)N(CC(=O)O)C1Cc2ccccc2C1,Potency,[1],5.35 µM (active)
same,Potency,[2],inactive
CC1CC(C)C(=O)C1=O (configuration not stated),Potency,[1],inactive
same,Potency,[2],inactive
COc1cc(Nc2c(C#N)cnc3cc(OCCCN4CCN(C)CC4)c(OC)cc23)c(Cl)cc1Cl,Potency,[1],8.49 µM (active)
same,Potency,[2],inactive
c1ccc2sc(SN(C3CCCCC3)C3CCCCC3)nc2c1,Potency,[1],inactive
same,Potency,[2],inactive
N#CCCN(CCO)CCO,Potency,[1],inactive
same,Potency,[2],inactive
Cc1ccccc1S,Potency,[1],inactive
same,Potency,[2],inactive
O=[N+]([O-])c1cc(C2CCCCC2)c(O)c([N+](=O)[O-])c1,Potency,[3],inactive
same,Potency,[2],inactive
same,Potency,[4],inactive
COC(=O)C1=C(C)NC(C)=C(C(=O)O[C@@H]2CCCN(Cc3ccccc3)C2)[C@@H]1c1cccc([N+](=O)[O-])c1,Potency,[1],inactive
same,Potency,[2],inactive
CC(=O)N/N=C/c1ccc([N+](=O)[O-])o1,Potency,[1],inactive
same,Potency,[2],inactive
same,Potency,[5],29.8 µM (active)
COc1ccc(OC(=O)N(CC(=O)O)Cc2ccc(OCCc3nc(-c4ccccc4)oc3C)cc2)cc1,Potency,[1],inactive
same,Potency,[2],inactive
Cc1ccc2c(Br)cc(Br)c(O)c2n1,Potency,[1],26.8 µM (active)
same,Potency,[2],inactive
same,Potency,[5],inactive
same,Potency,[4],inactive
CC1=Nc2ccc3ccccc3c2C1(C)C,Potency,[1],inactive
same,Potency,[2],inactive
O=C(OCC(O)CO)c1ccccc1Nc1ccnc2cc(Cl)ccc12 (configuration not stated),Potency,[1],inactive
same,Potency,[2],inactive
same,Potency,[5],inactive
Cc1ccco1,Potency,[1],inactive
same,Potency,[2],inactive
CC(=O)OCC[N+](C)(C)C,Potency,[1],inactive
same,Potency,[2],inactive
same,Potency,[5],inactive
same,Potency,[4],inactive
O=C1C(=O)c2ccccc2C(O)=C1C1CCC(c2ccc(Cl)cc2)CC1 (configuration not stated),Potency,[1],inactive
same,Potency,[2],inactive
C[C@]1(Cn2ccnn2)[C@H](C(=O)O)N2C(=O)C[C@H]2S1(=O)=O,Potency,[1],inactive
same,Potency,[2],inactive
C[C@@H]1CC(=O)NN=C1c1ccc(NN=C(C#N)C#N)cc1,Potency,[1],inactive
same,Potency,[2],inactive
same,Potency,[5],inactive
CCCCCC#CC(=O)OC,Potency,[1],inactive
same,Potency,[2],inactive
O=C1c2ccccc2C(=O)C1(O)O,Potency,[3],inactive
same,Potency,[5],inactive
CC(=O)OCCN(CCOC(C)=O)c1ccc(N=Nc2ccc([N+](=O)[O-])cc2C#N)cc1,Potency,[1],inactive
same,Potency,[2],48.6 µM (active)
OC[C@H]1O[C@@H](n2cnc3c(=S)nc[nH]c32)[C@H](O)[C@@H]1O,Potency,[1],2.13 µM (active)
CCOC(=O)c1ccc(C#Cc2ccc3c(c2)C(C)(C)CCS3)nc1,Potency,[1],inactive
same,Potency,[2],inactive
CC(CC1c2ccccc2CCc2ccccc21)CN(C)C (configuration not stated),Potency,[3],inactive
same,Potency,[2],inactive
same,Potency,[4],inactive
CCCCC(CC)CN (configuration not stated),Potency,[1],inactive
same,Potency,[2],inactive
same,Potency,[5],inactive
same,Potency,[4],inactive
O=c1[nH]ncc2ccccc12,Potency,[1],inactive
same,Potency,[2],inactive
same,Potency,[5],inactive
same,Potency,[4],inactive
CC(C)C[C@H](NC(=O)[C@H](CCc1ccccc1)NC(=O)CN1CCOCC1)C(=O)N[C@@H](Cc1ccccc1)C(=O)N[C@@H](CC(C)C)C(=O)[C@@]1(C)CO1,Potency,[1],inactive
same,Potency,[2],inactive
same,Potency,[5],inactive
same,Potency,[4],0.0473 µM (active)
CCCCCCCCCCCCCCN(CCO)CCO,Potency,[1],21.9 µM (active)
same,Potency,[2],61.1 µM (active)
C[C@]12CC[C@@H]3c4ccc(O)cc4CC[C@H]3[C@@H]1CC[C@@H]2OC(=O)CCC1CCCC1,Potency,[1],49 µM (active) and 26.8 µM (active)
same,Potency,[2],inactive
same,Potency,[5],61.1 µM (active) and inactive
CC1(C)[C@@H](OC(=O)CCC(=O)O)CC[C@]2(C)[C@H]3C(=O)C=C4[C@@H]5C[C@@](C)(C(=O)O)CC[C@]5(C)CC[C@@]4(C)[C@]3(C)CC[C@@H]12,Potency,[1],inactive
same,Potency,[2],inactive
same,Potency,[5],inactive
same,Potency,[4],inactive
Cc1c(C)c2c(c(C)c1OC(=O)CCC(=O)OCCO)CC[C@@](C)(CCC[C@H](C)CCC[C@H](C)CCCC(C)C)O2,Potency,[1],inactive
Cc1cscn1,Potency,[1],inactive
same,Potency,[2],inactive
CC(=O)c1ccc([N+](=O)[O-])cc1,Potency,[1],inactive
same,Potency,[2],inactive
same,Potency,[5],inactive
same,Potency,[4],inactive
C=C(C)C(=O)OCCOCCOC(=O)C(=C)C,Potency,[1],inactive
same,Potency,[2],inactive
COC(=O)[C@H]1[C@H]2C[C@@H]3c4[nH]c5cc(OC)ccc5c4CCN3C[C@H]2C[C@@H](OC(=O)/C=C/c2ccc(O)c(OC)c2)[C@@H]1OC,Potency,[1],inactive
same,Potency,[2],inactive
COc1ccccc1NC(=O)c1cc2ccccc2cc1O,Potency,[1],inactive
same,Potency,[2],inactive
same,Potency,[5],inactive
CC(=O)Nc1cc(S(=O)(=O)O)cc2cc(S(=O)(=O)O)c(N=Nc3ccccc3)c(O)c12,Potency,[1],inactive
same,Potency,[2],24.3 µM (active)
same,Potency,[5],inactive
same,Potency,[4],inactive
C=CC(=O)[O-].C=CC(=O)[O-].[Zn+2],Potency,[1],inactive
same,Potency,[2],inactive
same,Potency,[5],inactive
CN(C)CCC=C1c2ccccc2C=Cc2ccccc21,outcome,[6],inactive
OCCN1CCN(CCCN2c3ccccc3Sc3ccc(Cl)cc32)CC1,outcome,[6],inactive
